Data: PubChem BioAssay
The source made the active and inactive calls.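 The calls were made as follows, unless noted: active = compounds whose cell count with miR-34 switched on is under 0.7 times the count with it off; inactive = the rest.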

Tests used:
[1] = sensitizers of A549 cells to miR-34 induction, primary screen, imaging, A549 dox-inducible miR-34, nuclei and caspase counts (AID 1347080); details: A549 miR-34 inducible, Hoechst nuclei count, 48 h; also: test concentration not given here
[2] = survival rescue of mitochondrial mutant cells in low glucose, primary screen, MELAS cybrids, Rieske KO mouse fibroblasts, CellTiter-Glo (AID 1508586;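 active = mean z-score across replicates of 1.96 or higher in either the MELAS or the Rieske mutant cell line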;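 also: test concentration not given here; z relative to plate mean and SD of compound and empty wells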)
[3] = viability rescue of complex I mutant cybrids, primary screen, cell-based, galactose medium, ATP luminescence (AID 1645843;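 active = z-score of at least 1.8 in each of two replicates, scored against plate mean and spread of sample wells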;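 also: positive z means more ATP and so rescue of galactose-driven cybrid death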); details: complex I mutant cybrid cells, 72 h, stronger effect = higher value
[4] = stronger effect = lower value, cell number ratio, induced over uninduced
[5] = measured here: relative caspase fold change +Dox/-Dox
[6] = measured here: total cells with miR-34 induction, stronger effect = lower value
[7] = measured here: total cells without miR-34 induction
[8] = MELAS cybrid survival, CellTiter-Glo 48 h, stronger effect = higher value
[9] = Rieske KO mouse fibroblast survival, CellTiter-Glo 72 h

Row | SMILES | fold change [1, 4] | fold change [1, 5] | cell count [1, 6] | cell count [1, 7] | z-score [2, 8] | z-score [2, 9] | z-score [3]
1 | Cc1ccc2nc(C3CCCN3c3ncc(C)c(-c4cnn(C)c4)n3)[nH]c2c1 (stereo unspecified) | 0.91 (inactive) | 1.37 | 7980 | 8770 | -0.0346 (inactive) | 0.328 | -0.325 (inactive)
2 | CN(Cc1nc2ccc(Cl)cc2[nH]1)C(=O)c1n[nH]c2ccccc12 | 0.846 (inactive) | 1.41 | 6230 | 7360 | -0.529 (inactive) | 0.953 | 1.46 (inactive)
3 | CN(C)C(=O)c1cc(-c2[nH]ncc2-c2ccccc2)c[nH]1 | 0.875 (inactive) | 0.578 | 7590 | 8680 | 1.27 (inactive) | 0.199 | -0.655 (inactive)
4 | CCN(CC)S(=O)(=O)c1cc(C(=O)Nc2ccccc2C(=O)O)ccc1Br | 0.904 (inactive) | 0.416 | 8290 | 9170 | -0.577 (inactive) | 0.639 | 0.82 (inactive)
5 | Cc1nn(C)cc1-c1ccnc(NC2CCOC(C)(C)C2)n1 (stereo unspecified) | 0.847 (inactive) | 2.06 | 8460 | 9990 | -0.0523 (inactive) | -0.494 | -0.56 (inactive)
6 | Cc1cc(C(=O)Nc2ccc3c(c2)CC(=O)N3)c(C)o1 | 0.929 (inactive) | 1.42 | 9120 | 9820 | -0.11 (inactive) | -0.503 | -0.465 (inactive)
7 | CCc1c(C)[nH]n(-c2nn[nH]n2)c1=O | 0.897 (inactive) | 0.608 | 8110 | 9050 | -1.16 (inactive) | -0.864 | 0.055 (inactive)
8 | Cc1nn(C)c(C)c1-c1ccnc(NCCc2nc3ccc(Cl)cc3[nH]2)n1 | 0.924 (inactive) | 3.32 | 1430 | 1550 | -0.908 (inactive) | 0.453 | -0.38 (inactive)
9 | NC(N)=NCC(=O)O | 0.926 (inactive) | 0.467 | 8690 | 9380 | 0.863 (inactive) | 0.0822 | 0.15 (inactive)
10 | Cc1ccccc1-n1cc(-c2ccnc(NCCC3(O)CCN(C)CC3)n2)cn1 | 0.797 (inactive) | 1.49 | 8470 | 10600 | 0.152 (inactive) | -0.0851 | -0.43 (inactive)
11 | CCn1cc(CNC(=O)Nc2nnc(C(C)(C)C)s2)cn1 | 0.886 (inactive) | 2.1 | 8600 | 9710 | 0.641 (inactive) | -0.73 | -0.6 (inactive)
12 | CN(C)c1ccc(N=Nc2ccccc2C(=O)O)cc1 | 0.742 (inactive) | 0.761 | 2520 | 3400 | -1.2 (inactive) | 0.626 | -0.36 (inactive)
13 | NC(=O)Cc1c[nH]c2ccccc12 | 0.914 (inactive) | 0.482 | 8170 | 8950 | 0.728 (inactive) | -0.479 | 0.1 (inactive)
14 | Cc1nc(C)c(-c2ccnc(N)n2)s1 | 0.869 (inactive) | 0.21 | 8060 | 9270 | 0.483 (inactive) | -0.306 | -0.255 (inactive)
15 | COc1ccc(-c2cc(-n3cccn3)ncn2)c(-n2cccn2)c1 | 0.922 (inactive) | 1.07 | 8340 | 9050 | -0.554 (inactive) | 0.208 | -0.595 (inactive)
16 | O=C(O)CCCCc1ccccc1 | 0.916 (inactive) | 0.396 | 9010 | 9830 | 0.335 (inactive) | -0.289 | 0.82 (inactive)
17 | O=C(O)Cc1c[nH]c2ccccc12 | 0.913 (inactive) | 0.9 | 8300 | 9090 | -0.643 (inactive) | -0.265 | 0.49 (inactive)
18 | c1ccn2cc(CCNc3ncnc4nc[nH]c34)nc2c1 | 0.837 (inactive) | 1.9 | 8280 | 9890 | -0.607 (inactive) | -0.578 | -0.4 (inactive)
19 | NCCC(O)C(=O)NC1CC(N)C(OC2OC(CN)C(O)C(O)C2O)C(O)C1OC1OC(CO)C(O)C(N)C1O (stereo unspecified) | 0.888 (inactive) | 0.936 | 8210 | 9240 | -1.15 (inactive) | -0.0039 | 0.985 (inactive)
20 | O=C(O)c1ccc(-c2ccc([N+](=O)[O-])cc2Cl)o1 | 0.876 (inactive) | 0.203 | 8260 | 9440 | 0.0167 (inactive) | -0.308 | 0.255 (inactive)
21 | O=C(Nc1cc(Br)c(O)c(Br)c1)c1ccccc1 | 0.856 (inactive) | 0.708 | 7950 | 9290 | 0.106 (inactive) | -0.271 | 0.2 (inactive)
22 | O=C(COc1ccc(Cl)cc1)Nc1ccccc1C(=O)O | 0.906 (inactive) | 0.574 | 8240 | 9090 | -0.363 (inactive) | -0.206 | 0.885 (inactive)
23 | O=C(O)CNC(=O)c1cccc(O)c1 | 0.865 (inactive) | 0.603 | 8440 | 9760 | 0.669 (inactive) | 0.0478 | 0.945 (inactive)
